Test results published in PubChem BioAssay AID1851 (National Center for Advancing Translational Sciences (NCATS), 2009).
Screen size: about 16,000 compounds; about 4,000 (25%) were called active. Inconclusive results (about 26%) are left out. The call rests on the fitted dose curve; in most records, active means well fitted curve in the direction sought with a large enough effect; inconclusive means small, poorly fitted or top-dose-only effect, or effect the other way; inactive means no such curve, though single readings can be large or run the other way. The list is a sample of the results.

molecular target: Cytochrome P450 2C9 (Homo sapiens) (UniProt P11712); test: Cytochrome panel assay with activity outcomes; conditions: recombinant CYP, pro-luciferin dealkylation, luminescence, p450-cyp2c9; series mostly up to 57.1 µM
On the % scale 0 is the no-effect control and ±100 the full control effect.

Chain of Cytochrome P450 2C9 (Homo sapiens) (P11712 whole entry, looked up): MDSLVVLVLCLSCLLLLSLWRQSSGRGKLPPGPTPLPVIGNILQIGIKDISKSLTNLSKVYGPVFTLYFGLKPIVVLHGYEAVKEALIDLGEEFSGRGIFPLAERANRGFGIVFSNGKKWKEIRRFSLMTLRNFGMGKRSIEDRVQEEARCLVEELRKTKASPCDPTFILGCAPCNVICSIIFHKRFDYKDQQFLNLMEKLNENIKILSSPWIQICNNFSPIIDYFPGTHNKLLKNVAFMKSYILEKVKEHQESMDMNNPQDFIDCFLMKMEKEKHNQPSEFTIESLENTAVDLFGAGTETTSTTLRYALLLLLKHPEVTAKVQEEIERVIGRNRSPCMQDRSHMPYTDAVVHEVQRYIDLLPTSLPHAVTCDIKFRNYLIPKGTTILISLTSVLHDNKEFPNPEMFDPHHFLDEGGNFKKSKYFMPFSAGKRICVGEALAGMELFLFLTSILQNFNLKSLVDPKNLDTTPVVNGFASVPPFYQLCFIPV

SMILES	activity, negative = inhibition	AC50
O=C(O)[C@@H](O)Cc1ccccn1	-2.15% [at 11.4 µM] (inactive)	
CC(=O)N1CCC[C@@]2(CCN(c3ncccn3)C2)C1		inactive
CC(C)(Oc1ccc(Cl)cc1)C(=O)Nc1cccnc1		14.1 µM (active)
COc1cccc(-c2nccc(NCc3ccc(OC)cc3OC)n2)c1	-22.3% [at 2.29 µM] (inactive)	
COc1ccc(Cc2ccccc2C(=O)O)c2ccccc12		3.98 µM (active)
O=C(COc1ccc(-c2ccccc2)cc1)N/N=C/c1ccccc1Br		4.47 µM (active)
O=C(C1CCN(S(=O)(=O)N2CCOCC2)CC1)N1CCN(Cc2ccccc2)CC1		inactive
COc1ccccc1-c1cncnc1NCc1cccc(C)c1	-10.6% [at 2.29 µM] (inactive)	
Cc1cccc(C)c1NC(=O)[C@H](C)N		inactive
CC[C@H](C)C(=O)O[C@H]1CCC=C2C=C[C@H](C)[C@H](CC[C@@H]3C[C@H](O)CC(=O)O3)[C@H]21		inactive
Cn1c(=O)c2c(nc(N/N=C\c3ccccc3C(=O)O)n2C)n(C)c1=O	7.56% [at 11.4 µM] (inactive)	
CCNC(=S)NNC(=O)Cc1ccccc1		inactive
CC(Oc1ccc(-c2ccccc2)c(F)c1)c1ccn(S(=O)(=O)c2ccc(Cl)cc2)n1 (configuration not stated)		7.08 µM (active)
O=c1c(-c2ccc(F)cc2)nc2cncnc2n1-c1ccccc1		inactive
O=S(=O)(O)c1ccc2cc(N=Nc3cc(S(=O)(=O)O)c4cccnc4c3O)ccc2c1	-4.09% [at 11.4 µM] (inactive)	
N=C1/C(=C/c2cccs2)C(=O)N=C2SN=C(SCc3ccccc3)N12		0.316 µM (active)
COC(=O)c1ccc(NC(=O)c2ccccc2NS(=O)(=O)c2ccccc2)cc1		0.2 µM (active)
COCC(=O)N1CCC2(CCN(Cc3ccccc3OC)CC2)CC1		inactive
CCOC(=O)C1CCCN(C(=O)CSCc2ccccc2)C1 (configuration not stated)		10 µM (active)
O=c1c2ccccc2sc2c(CO)ccc(NCCN3CCCCC3)c12	17.3% [at 11.4 µM] (inactive)	
Cc1cccc(C)c1NC(=O)COc1cccc(/C=N/NC(=O)C(=O)NCc2ccccc2)c1		inactive

SMILES	activity, negative = inhibition	AC50
CO/N=C(/CNC(=O)c1cccc(Cl)c1)c1ccc(Cl)cc1		3.55 µM (active)
CCOc1c(OC(C)=O)ccc(/C=C2\N=C(SCC)SC2=O)c1[N+](=O)[O-]		5.62 µM (active)
CC(=O)N1CCC2(CCN(Cc3ccncc3)CC2)CC1		inactive
Nc1ccccc1C(=O)/C=C\c1ccc2c(c1)OCO2	-29.2% [at 11.4 µM] (inactive)	
CC12CCC(C(=O)O)(C/C1=N\O)C2(C)C (configuration not stated)		inactive
COCCn1c(=O)c(-c2cc(F)cc(F)c2)nc2cnc(N3CCNCC3)nc21		1.26 µM (active)
c1ccc(CSc2nnc3c4ccccc4c4ccccc4c3n2)cc1	-1.66% [at 11.4 µM] (inactive)	
COC(=O)[C@@]1(Cc2ccccc2)[C@H]2c3cc(C(=O)N4CCCC4)n(Cc4ccsc4Br)c3C[C@H]2CN1C(=O)c1ccccc1		2 µM (active)
COc1ccc(Cl)cc1N=Nc1ncc[nH]1		inactive
Cc1nc(N2CCOCC2)nc(N2CCN(c3ccccc3)CC2)c1[N+](=O)[O-]		3.16 µM (active)
NC(N)=N/N=C(/c1ccccc1)c1ccc(O)cc1O	-9.7% [at 11.4 µM] (inactive)	
Cc1cccc(N(C)S(=O)(=O)c2ccc3[nH]c(=O)c(=O)[nH]c3c2)c1		4.47 µM (active)
COc1cccc(Nc2nc(-c3ccc(O)cc3)cs2)c1		3.98 µM (active)
O=C(Nc1nccs1)C1Cc2ccccc2CN1S(=O)(=O)c1ccc(F)cc1 (configuration not stated)		12.6 µM (active)
O=C(/C=C/c1ccccc1)N/C(=C/c1ccccc1)C(=O)Nc1ccccc1O		4.47 µM (active)
N=C(N)S[C@H]1c2ccccc2-c2cc([N+](=O)[O-])ccc21	-26% [at 11.4 µM] (inactive)	
Cc1nc(SCC(=O)Nc2c(C)n(C)n(-c3ccccc3)c2=O)nc(C)c1C		inactive
C[C@]1(OC(=O)/C=C\c2ccccc2)C[C@@H](O)[C@@]2(O)C=CO[C@@H](O[C@H]3O[C@@H](CO)[C@@H](O)[C@@H](O)[C@@H]3O)[C@H]21		inactive
O=C(O)c1cc(-c2ccc(-c3ccccc3)cc2)nc2cc3ccccc3cc12	-27% [at 11.4 µM] (inactive)	
S=C1SCN(C2CCCCCCCCCCC2)CN1C1CCCCCCCCCCC1	-14.2% [at 11.4 µM] (inactive)	
C[C@H](O)[C@H](O)[C@@H]1CNc2nc(N)[nH]c(=O)c2N1		inactive

SMILES	activity, negative = inhibition	AC50
CCSC(N)=Nc1ccc(C(F)(F)F)cc1		inactive
COc1cc(OC)c(C2C(C(=O)O)c3ccccc3C(=O)N2C)cc1OC (configuration not stated)		inactive
COc1ccc(-c2nc3cnc(N4CCNCC4)nc3n(C3CC3)c2=O)cc1		7.94 µM (active)
O=C(Cn1cnc2ccccc2c1=O)Nc1nnc(SCc2ccccc2)s1		8.91 µM (active)
O=c1c(-c2ccc(F)cc2)nc2cncnc2n1C1CC1		inactive
COc1ccccc1CCn1c(=O)c(-c2cccs2)nc2cncnc21		2.51 µM (active)
Clc1ccccc1-c1cc(NCc2cccnc2)ncn1	-1% [at 2.29 µM] (inactive)	
Oc1ccccc1CNn1cnnc1		inactive
CCCN(CCC)S(=O)(=O)c1ccc(C(=O)O)cc1		inactive
Cc1ccc(OC(=O)c2cccc(C(=O)Oc3ccc(C)cc3)n2)cc1		inactive
NC(=O)Cn1c(=O)n(Cc2ccco2)c(=O)c2c3c(sc21)CCCCC3		11.2 µM (active)
COCCNC(=O)CCCCCn1c(=S)[nH]c2ccccc2c1=O		inactive
COCCn1c(=O)c(-c2cn(C)c3ccccc23)nc2cnc(Oc3ccccc3)nc21		inactive
CCOC(=O)CC1C(=O)NCCN1S(=O)(=O)c1ccc(Cl)c(Cl)c1 (configuration not stated)		inactive
Cc1ccc2nc(SCC(=O)Nc3nnc(SCC(N)=O)s3)[nH]c2c1		11.2 µM (active)
CCN1CCc2nc(NC(=O)CC(c3ccccc3)c3ccccc3)sc2C1		14.1 µM (active)
Cc1nc2cnc(Nc3ccccc3)nc2n(C2CC2)c1=O		inactive
COc1cccc(OC)c1OCCCN1CCOCC1		inactive
Cc1cccc(N(CC(=O)NC2CCCC2)C(=O)c2cc3cc4cccc(C)c4nc3s2)c1C		0.794 µM (active)
CN1CCN(c2ncnc3ccc(-c4cccc(C#N)c4)cc23)CC1	10.4% [at 2.29 µM] (inactive)	
